# Assay outcomes deposited in PubChem BioAssay by National Center for Advancing Translational Sciences (NCATS).
# Shown are actives, neighbours in structure and some others; about 15% of the full set was active somewhere.
# DT40 TDP1 CPT = DT40-hTDP1 cell growth loss with CPT. chicken DT40 Tdp1-/-;hTDP1 cells + 20 nM CPT, ATP luminescence, 48 h. Potency, µM (top dose mostly 46.2 µM), most hits filed as inhibitors. AID 686979. actives 12% (n = 420,000); also: nearly all actives have a fitted effect of over 55% in size
#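 Cell growth measured by CellTiter-Glo luminescence after a minimum 48 h, 37 C compound exposure with 20 nM CPT in Tdp1-knockout DT40 cells stably expressing hTDP1, seeded 400/well; qHTS titration format.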
# RORg inh = inhibitors of mouse ROR gamma transcriptional activity; Drosophila S2 Gal4-RORgamma UAS-luciferase reporter, 20 h; P51450; Potency, µM (highest dose often 53.6 µM), most hits filed as inhibitors; actives 5.4% (n = 310,000); also: nearly all actives have a fitted effect of over 60% in size
# Target sequence (P51450 whole entry, looked up, the tested form may be a part): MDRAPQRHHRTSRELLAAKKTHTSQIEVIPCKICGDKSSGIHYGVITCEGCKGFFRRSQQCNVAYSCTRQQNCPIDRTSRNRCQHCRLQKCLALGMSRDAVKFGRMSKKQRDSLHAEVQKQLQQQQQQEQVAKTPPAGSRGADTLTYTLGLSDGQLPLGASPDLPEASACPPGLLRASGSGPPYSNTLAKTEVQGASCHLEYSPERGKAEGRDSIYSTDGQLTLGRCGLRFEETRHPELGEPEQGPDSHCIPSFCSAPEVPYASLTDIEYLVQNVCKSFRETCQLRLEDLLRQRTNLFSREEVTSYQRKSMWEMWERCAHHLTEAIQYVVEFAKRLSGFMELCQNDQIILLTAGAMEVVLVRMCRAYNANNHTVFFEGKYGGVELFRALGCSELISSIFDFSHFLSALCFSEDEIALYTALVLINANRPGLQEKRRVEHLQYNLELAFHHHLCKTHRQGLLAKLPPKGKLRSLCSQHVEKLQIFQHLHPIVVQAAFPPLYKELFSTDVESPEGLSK
#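 Stably transfected Drosophila Schneider cells are the test system, with ROR gamma fused to Gal4 and luciferase under UAS control; luminescence is read after 20 hr of 700 uM copper sulfate induction at ambient temperature.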
# ELG1 repair inh = blocks ELG1-dependent DNA repair in HEK293T cells; AID 504467; HEK293T ELG1-luciferase reporter, luminescence, 16 h; DNA damage induced by 5-fluorouridine; actives 2.3% (n = 330,000); Potency, µM (highest dose often 46.1 µM), usual class: inhibitors; also: nearly all actives have a fitted effect of over 55% in size
#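 HEK293T cells expressing luciferase-tagged ELG1 (2,000/well) received 5-Fluorouridine plus compound or DMSO for 16 hr at 37 °C. Luciferase was read by ONE-Glo luminescence after 30 min at room temperature.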
# Gal4-VP16 FLuc = Gal4-VP16 reporter inhibition counter-screen. Drosophila S2 Gal4-VP16 UAS-luciferase, luminescence, 20 h. Potency, µM (doses to about 53.6 µM), usual class: inhibitors. actives 3.5% (n = 310,000);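 also: Gal4-VP16 expression switched on by copper sulfate through the metallothionein promoter; nearly all actives have a fitted effect of over 50% in size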
# TDP1 cell noCPT = qHTS for Inhibitors of human tyrosyl-DNA phosphodiesterase 1 (TDP1): qHTS in cells in absence of CPT; DT40 Tdp1-/- hTDP1 cells, no CPT, ATP luminescence, 48 h; Potency, µM (highest dose often 46.2 µM), hits mostly inhibitors; actives 15% (n = 420,000); AID 686978, 2013; also: nearly all actives have a fitted effect of over 55% in size
#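 DT40 Tdp1-/-;hTDP1 cells, no CPT (DMSO vehicle only), 400 cells/well; compounds pin-transferred; ≥48 hr, 37 °C; CellTiter-Glo 30 min RT dark, luminescence read.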
# 12-LOX inh = blocks human arachidonate 12S-lipoxygenase; P18054; purified 12hLO, xylenol orange hydroperoxide absorbance; Potency, µM (highest dose often 108 µM), usual class: inhibitors; actives 1.1% (n = 580,000); AID 1671190
#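 Hydroperoxide product was detected by ferrous iron/xylenol orange as the 573 to 405 nm absorbance ratio. Arachidonic acid at 40 uM (final) was turned over for 30 min at room temperature by 150 nM human 12hLO, pH 7.0 Hepes buffer, after 15 min compound preincubation.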
# A number is an active result; n = inactive; u = inconclusive; x = no result shown; ! = not confirmed by another sample; [ ] = remark or other dose. Calls follow the shape of the dose curve; as a rule, active = well fitted curve in the direction sought with a large enough effect; inconclusive = small, poorly fitted or top-dose-only effect, or another doubt; inactive = no such curve, though single readings can be large; an effect the other way counts as inactive or inconclusive.
SMILES,DT40 TDP1 CPT,RORg inh,ELG1 repair inh,Gal4-VP16 FLuc,TDP1 cell noCPT,12-LOX inh
N#C/C(=C\c1ccc(Cl)cc1)C(=O)Nc1ccc(Cl)cc1C(=O)c1ccccc1,x,x,x,x,x,n
COc1ccc2c(c1)C1(CCN(C(=O)c3ccccc3C)C1)C(=O)N2 (stereo unspecified),x,x,x,x,x,n
CC(=O)N1CCCSC1=Nc1ccccc1,n,n,n,n,n,n
CC(C)(C)c1cc(C=C(C#N)C#N)cc(C(C)(C)C)c1O,0.65µM,x,n,x,0.65µM,u
CCCCCCn1c(=O)c(C(=O)Nc2ncccc2O)c(O)c2ccccc21,5.2µM,u,u,n,5.2µM,n
C=CCN(C)C[C@H]1CN2CC[C@H]1C[C@@H]2CNC(=O)COC,x,x,x,x,x,n
Cn1nc(-c2cccs2)cc1[C@H]1CN2CC[C@H]1C[C@@H]2CNC(=O)c1ccc2c(c1)OCO2,x,x,x,x,x,n
CCOc1ccccc1CNCCc1ccc2c(c1)OCO2,u,n,n,n,u,n
N#Cc1cc2c(nc1SCC(=O)Nc1ccc(OC(F)(F)F)cc1)C1CCN2CC1,u,x,x,x,18µM,u
COc1ccc(CCN(C)Cc2ccncc2)cc1OC,n,n,n,n,n,u
CC(C)Sc1nnc([C@@H](N)Cc2ccccc2)o1,n,n,u,11µM,n,n
N#Cc1cccc(NC(=O)CSc2nc3c(cc2C#N)N2CCC3CC2)c1,u,x,x,x,16µM,u
O=C(Nc1ccc(Oc2ccccc2)cc1)c1ccc(F)c(S(=O)(=O)N2CCN(c3cccc(Cl)c3)CC2)c1,1.8µM,x,x,x,3.7µM,u
O=C1NC2C(=CC(O)C(O)C2O)c2cc3c(cc21)OCO3 (stereo unspecified),0.41µM,x,x,x,0.29µM,n
O=[N+]([O-])c1cccc(C2N3CCCN23)c1 (stereo unspecified),n,n,n,n,n,n
Clc1cccc(N2Cc3cc(-c4ccccc4)ccc3-n3nncc3C2)c1,2.6µM,x,x,x,3.7µM,n
O=c1c(C=NCc2cccs2)c(O)n(C2CCCCC2)c(=O)n1C1CCCCC1,n,n,n,n,u,n
COc1ccc(Nc2nc(NC(C)C)nc3ccsc23)cc1OC,18.4µM,x,x,x,18.4µM,n
Cc1ccccc1C(Cn1ccnc1-c1cnc[nH]1)N(C)C (stereo unspecified),x,x,x,x,x,n
COc1cc2c(cc1OCc1ccccc1)NC(=O)C21CCN(c2nc(C)cnc2C)CC1,x,x,x,x,x,n
CC(=O)NCCNC(=O)[C@H]1CN2CC[C@H]1C[C@@H]2Cn1cc(COc2ccccc2)nn1,x,x,x,x,x,n
O=[S+]1([O-])NC2(CCN(Cc3ccoc3)C2)COc2ccncc21 (stereo unspecified),x,x,x,x,x,n[6.33 µM]
C=C1C(=O)O[C@@H]2C[C@@H](C)[C@H]3C=CC(=O)[C@]3(O)C[C@@H]12,4.6µM,7.1µM,n,u,4.6µM,n
O=C(O)c1cccc2c1NC(c1cccc([N+](=O)[O-])c1)C1CC(Sc3ccccc3[N+](=O)[O-])C(Cl)C21 (stereo unspecified),u,n,n,n,u,8.91µM
O=C1/C(=C/c2ccc([N+](=O)[O-])cc2)N2CCC1CC2,u,n,n,u,u,n
SMILES,DT40 TDP1 CPT,RORg inh,ELG1 repair inh,Gal4-VP16 FLuc,TDP1 cell noCPT,12-LOX inh
COc1cccc(-c2cc(C(F)F)n3ncc(C#N)c3n2)c1,x,x,x,x,x,n
CC(Cc1cccc(Cl)c1)NC(=O)CCCNC(=O)C1CC1 (stereo unspecified),x,x,x,x,x,n
COc1ccc(S(=O)(=O)NC[C@H]2C[C@@H]3CCN2C[C@@H]3CN2CCOCC2)cc1,x,x,x,x,x,n
O=C(Cn1ncc2c3ccccc3n(Cc3ccccc3F)c2c1=O)N1CCC2(CC1)OCCO2,23.1µM,n,n,n,11.6µM,n
O=[N+]([O-])c1oc2ccc3ccccc3c2c1CCO,0.41µM,x,x,x,0.52µM,u
OCC1CN(C2CCC2)CC12CCN(Cc1cccnc1)CC2 (stereo unspecified),x,x,x,x,x,n
NCCNc1ccc([N+](=O)[O-])c2cccnc12,u,n,n,n,20.6µM,n
Cc1ccccc1-c1nc2ccccc2c(=O)n1C,n,n[1.91 µM],n,n,n,u
COc1ccc(OC(=O)N(C)C[C@@H]2OCc3ccccc3-c3c(n(C)c4ccccc34)C(=O)N([C@H](C)CO)C[C@@H]2C)cc1,n,x,x,x,23.1µM,n
COc1cccc(CN(C)C[C@@H]2OCc3ccccc3-c3c(n(C)c4ccccc34)C(=O)N([C@@H](C)CO)C[C@H]2C)c1,n,x,x,x,u,n
Cc1cc2oc(=O)cc(-c3cc4ccccc4o3)c2cc1OC(=O)N(C)C,14.6µM,n,n,n,u,n
CCC(CC)c1cc([C@H]2CN3CC[C@H]2C[C@@H]3CNC(=O)c2ccc(C)cc2)nc(-c2ccncc2)n1,x,x,x,x,x,n
NC(=O)c1ccc(N)nc1,5.8µM,n,x,n,4.1µM,n
Cc1cccc(NC(=O)c2cc3c(=O)n4ccccc4nc3n2C)c1C,0.92µM,x,x,x,0.651µM,n
CC1(C)C(C(=O)NCc2ccco2)C1(C)C,n,n,n,n,n,n
Cc1c(C(=O)NCc2nccs2)cnn1-c1ncc2c(n1)-c1ccccc1CC2,9.2µM,x,x,x,21µM,n
CNCC(N)C(=O)O (stereo unspecified),x,n,x,n,x,n
CCCCn1c(=O)c(C(=O)Nc2ccccn2)c(O)c2ccccc21,3.3µM,n,n,n,4.1µM,n
N#CC(C#N)=Cc1cccn1-c1ccc(Br)cc1,x,x,x,x,x,n
CCc1ccc(-n2nc(C)c3c(C(=O)NCCc4ccc(OC)c(OC)c4)cc(C)nc32)cc1,18.4µM,x,x,x,18.4µM,n
C/C1=C/C(=O)O[C@@H]2C[C@@H](CC[C@H](C)/C=C\CC1)O[C@@](O)(C1CSC(=O)N1)C2 (stereo partly specified),x,n,x,n,x,x
CC[C@H]1CN2CC[C@H]1C[C@@H]2CNC(=O)c1ccc(F)c(Cl)c1,x,x,x,x,x,n
CC(C)N1C[C@@H]2OCC(=O)N(Cc3ccccn3)[C@@H]2C1,x,x,x,x,x,n
COc1ccccc1OCCNc1ccc([N+](=O)[O-])c2cccnc12,x,x,x,x,x,n
O[C@H]1[C@H](NCC2CCCC2)[C@@H](c2ccccc2)C[C@H]1O,x,x,x,x,x,n
CNC(C)c1ccc(F)cc1 (stereo unspecified),x,x,x,x,x,n[12.5 µM]
C=CCn1c(O)c(C(CC)=NCCc2c[nH]c3ccccc23)c(=O)[nH]c1=O,u,n,u,n,16µM,n
N#Cc1cccc(NC(=O)c2sc3nc4c(cc3c2N)N2CCC4CC2)c1,4.1µM,x,x,x,13µM,n
CC(=O)Nc1ccc(-c2ccc(=O)n3c2[C@@H]2C[C@@H](CN(C(=O)C(C)(C)C)C2)C3)cc1,x,x,x,x,x,n
